Most compounds without a hit are left out; they make up all but 7.1% or so of the library.
Pyk2 oligo antag: Pyk2 (human) oligomerization antagonism | z-score (the deposit names both 25 µM and 10 µM) | Q293 cells, Pyk2 FERM NanoBiT luminescence; hits give low values | 99,000 tested, 0.83% active | AID 1347419;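 active = Z-score of -3 or lower, scaled per plate to the spread of control and sample wells; inactive = z-score above -3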;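 note: negative z-score means lost luminescence so less FERM oligomerization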
M1 agonist: activates the M1 muscarinic receptor | 64,000 tested, 3% active | CHO-M1 cells, Fluo-4 calcium fluorescence, agonist mode; hits give high values | B-score at 10 µM;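 active = fluorescence rise, raw or as B-score row- and column-corrected plate score, outside the 99.7% band of its plate's samples, either direction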
M1 antagonist: blocks the rat M1 muscarinic receptor response to acetylcholine. B-score at 10 µM. AID 628. CHO-M1 cells, Fluo-4 calcium, ACh EC80 antagonist mode; hits give low values. P08482. 64,000 tested, 3.4% active;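 active = calcium fluorescence response, raw or row-and-column corrected B-score, differing from the plate sample mean either way at a set confidence level, mostly lower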
Target sequence (P08482 whole entry, looked up): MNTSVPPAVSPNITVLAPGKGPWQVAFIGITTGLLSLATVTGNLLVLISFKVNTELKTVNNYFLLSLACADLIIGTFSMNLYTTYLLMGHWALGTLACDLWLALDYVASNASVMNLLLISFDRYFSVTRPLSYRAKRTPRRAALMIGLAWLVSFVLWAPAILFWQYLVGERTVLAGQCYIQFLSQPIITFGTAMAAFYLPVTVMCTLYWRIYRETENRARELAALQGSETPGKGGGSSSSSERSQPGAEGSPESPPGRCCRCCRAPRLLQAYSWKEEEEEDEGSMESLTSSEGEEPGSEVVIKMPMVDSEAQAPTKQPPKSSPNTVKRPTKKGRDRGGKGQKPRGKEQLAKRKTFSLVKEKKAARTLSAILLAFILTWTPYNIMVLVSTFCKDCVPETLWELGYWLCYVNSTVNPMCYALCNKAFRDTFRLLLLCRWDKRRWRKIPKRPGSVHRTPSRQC
Cav32 inh: blocks human Cav3.2 T-type calcium channel; O95180; Cav3.2-expressing cells, Fluo-4 calcium fluorescence FDSS; hits give low values; 100,000 tested, 4% active; B-score at 10 µM;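 active = single-dose well whose peak fluorescence ratio is a statistical outlier from its plate by either plate-standardised score or position-corrected B-score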
A number is an active result; . = inactive; / = not tested or not shown.

SMILES | Pyk2 oligo antag | M1 agonist | M1 antagonist | Cav32 inh
COC(=O)c1cc(NS(=O)(=O)c2ccc(N3CCC(C)CC3)c([N+](=O)[O-])c2)cc(C(=O)OC)c1 | . | / | / | /
CCCC(C)NCC(=O)Nc1ccccc1-c1ccccc1 (centres undefined) | . | / | / | .
Cc1cccc(-c2nc(CN3CCCC(C(=O)NC4CCCCCC4)C3)c(C)o2)c1 (centres undefined) | . | . | . | -6.92
O=C(C1CCCN(S(=O)(=O)c2ccc(F)cc2)C1)N(Cc1cccs1)C1CC1 (centres undefined) | . | . | . | -4.1
O=C(CCC1CCCCC1)Nc1ccc(S(=O)(=O)Nc2nccs2)cc1 | . | / | / | .
CCOC(=O)C(C)n1cnc2c(cnn2-c2ccc(Cl)cc2)c1=O (centres undefined) | . | . | . | .
CCn1cc(Cl)c(C(=O)N2N=C3/C(=C/c4cccs4)CCCC3C2c2cccs2)n1 (centres undefined) | . | / | / | -5.6
O=S(=O)(c1ccc(F)cc1)N1CCC(N2CCN(c3ccccc3)CC2)CC1 | / | . | . | /
COc1ccc(Nc2nc(C(F)(F)F)nc(C)c2C#N)cc1 | . | / | / | /
CC(CC(=O)Nc1ccc(Cl)c([N+](=O)[O-])c1)c1ccccc1 (centres undefined) | . | / | / | -8.7
Cc1ccc(SCCNC(=O)/C=C/c2ccccc2Cl)cc1 | . | / | / | -2.85
COc1cc(NC(=O)c2ccc(F)cc2)c(OC)cc1Cl | . | / | / | .
CCn1c(-c2ccccc2Cl)nn(CC(=O)Nc2ccccc2C)c1=S | . | / | / | .
Clc1cccc(CSc2nnc(-c3ccccn3)n2Cc2ccco2)c1 | . | . | . | -7.57
Cc1cnc(NC(=O)CSc2nc3ccccc3s2)s1 | . | / | / | -4.61
COc1cc(Cl)c(C)cc1NC(=O)CSc1nnc(-c2ccccn2)n1Cc1ccco1 | . | . | . | -7.33
CCOc1ccc(NC(=O)CSc2nnc(C(C)C)n2CC)cc1 | . | / | / | .
CNC(=S)SCCOc1ccccc1C | . | / | / | /
O=C(Cn1c(=O)c2c(ncn2C2CCCC2)n(Cc2ccccc2)c1=O)N1CCc2ccccc21 | . | . | . | -4.4
O=C(CSc1nnc(NC(=O)c2ccc(S(=O)(=O)N3CCOCC3)cc2)s1)Nc1ccccc1C(F)(F)F | . | / | / | /
O=C(CSc1nnc(Cc2cccs2)n1Cc1ccco1)Nc1ccc(Br)cc1 | . | . | . | -4
CCOC(=O)c1ccc(N2C(=O)c3n[nH]c(C)c3C2c2ccccc2)cc1 (centres undefined) | -3.1 | . | . | .
COc1ccc(C)cc1NC(=O)CN(Cc1nnc(-c2ccc(Cl)cc2)o1)C1CCCC1 | . | . | . | -4.17
CCOc1ccc2nc(NS(=O)(=O)Cc3ccccc3)sc2c1 | . | / | / | .
Cc1ccnc(SCC(=O)N2CCC(C(N)=O)CC2)n1 | . | . | . | .
SMILES | Pyk2 oligo antag | M1 agonist | M1 antagonist | Cav32 inh
COc1ccccc1/C=C1\SC(=S)N(Nc2nc(C)cc(C)n2)C1=O | -3.8 | / | / | .
O=C1N/C(=N/NC(=O)c2cccc3ccccc23)S/C1=C\c1ccccc1OCc1ccccc1 | -3 | / | / | -5.2
N#Cc1nc(Cc2ccccc2)oc1NCc1ccccc1 | . | / | / | -5.4
CS(=O)(=O)N(Cc1ccccc1)c1ccc(C(=O)N2CCc3ccccc3C2)cc1 | . | / | / | .
CC(C)n1cnc2cc(NCc3ccccn3)ccc21 | . | / | / | .
CSCCC(NC(=O)c1cccc(S(=O)(=O)N2CCOCC2)c1)C(=O)Nc1cccc(C)c1 (centres undefined) | . | / | / | /
O=C(Nc1ccc2c(c1)OCO2)N1CCOCC1 | . | . | . | .
CC(C)Cn1c(C(C)C)nc([N+](=O)[O-])c1S(=O)(=O)c1ccc(F)cc1 | . | / | / | .
CCOC(=O)c1sc(SCc2ccccc2)c2c1CC(C)(C)CC2=O | / | / | / | .
CCOC(=O)/C(C#N)=C/c1ccc(-c2ccsc2C(=O)OC)o1 | . | / | / | -7
O=S(=O)(c1ccccc1)c1cnn(-c2ccccc2)c1-c1ccc(F)cc1 | . | / | / | -5.83
CCOC(=O)N1CCC(Nc2ccc3nnc(-c4ccccc4)n3n2)CC1 | / | . | . | 2.69
COc1c(Cl)cc(C(=O)Nc2ccccc2C(=O)O)cc1Cl | -3.08 | / | / | .
Cc1ccc(-c2nnn(CC(=O)N3c4ccccc4CCc4ccccc43)n2)cc1 | . | / | / | .
COc1cccc(NC(=O)CN2C(=O)COc3ccc(Cl)cc32)c1 | / | . | . | -5.42
Cc1cc(C(=O)NCCCN2CCN(c3cc(Cl)ccc3C)CC2)n(-c2ccccc2)n1 | / | / | / | -4.67
C/C(CCC12CC3CC(CC(C3)C1)C2)=N\NC(N)=S | . | / | / | .
Clc1cccc(Cl)c1CO/N=C/c1c(-c2ccccc2)nc2n1CCS2 | . | / | / | .
Cc1cc(NC(=O)CS(=O)(=O)c2cn(Cc3cccc(F)c3)c3ccccc23)no1 | . | . | 3.61 | /
Cc1ccc(NC(=O)CSC(N)=O)cc1Cl | . | . | . | -6.3
CCOC(=O)c1sc(NC(=O)CN2C(=O)c3cccc4cccc(c34)C2=O)nc1C | . | / | / | .
N#Cc1c(-n2ccnc2)cccc1-n1ccnc1 | . | / | / | .
COC(=O)[C@@H]1C[C@H]1[C@@H](NC(=O)c1cc(C)on1)c1ccccc1 | / | / | / | .
Cc1ccc(S(=O)(=O)NCC(=O)OC(C)C(=O)Nc2ncc(Cl)cc2Cl)cc1 (centres undefined) | . | / | / | .
C=C(C)CSc1nncn1/N=C/c1ccc(OC)cc1 | . | . | . | -6.04
SMILES | Pyk2 oligo antag | M1 agonist | M1 antagonist | Cav32 inh
COc1cc(CC(=O)NNC(=O)c2cc(C)oc2C)cc(OC)c1OC | . | / | / | /
Cn1cc(C(c2ccccn2)c2cn(C)c3ccccc23)c2ccccc21 | . | / | / | -6.56
CC(C)c1nc(NCC2CCCO2)c(C#N)c2c1COC(C)(C)C2 (centres undefined) | . | . | . | -3.46
CN(C)c1cccc(C(=O)n2cc(C(=O)c3cc(F)ccc3O)cn2)c1 | . | . | . | -3.9
Cc1cccc(C)c1N(CC(=O)Nc1cc(Cl)ccc1Oc1ccccc1)S(C)(=O)=O | . | / | / | -5.6
COc1ccc(S(=O)(=O)N2CCCC(C(=O)NCc3ccncc3)C2)cc1 (centres undefined) | . | . | . | /
O=C(Nc1ccccc1)N(CCc1nc2ccccc2[nH]1)C1CCCC1 | . | 2.3 | . | .
Nc1c(C(=O)NC2CCCC2)c2nc3ccccc3nc2n1/N=C/c1cccnc1 | / | . | . | /
CN1CCCC(OC(=O)c2cc(Cl)ccc2Cl)C1 (centres undefined) | . | . | . | .
CCOC(=O)C1=C(N)OC2=C(C(=O)CC(C)(C)C2)C1C1CCCCC1 (centres undefined) | . | . | . | -9.01
CCCNS(=O)(=O)c1ccc(CCC(=O)Nc2cc(Cl)ccc2Oc2ccccc2)cc1 | . | / | / | -6.98

Assay outcomes deposited in PubChem by several laboratories.
